SMARCA2 act = SMARCA2 (BRM) function activators, primary screen, cell-based, luminescence, high throughput; MG213 cells, MMTV-luciferase reporter, dexamethasone, overnight; actives 1% (n = 370,000); AID 652017, 2013; activation, % at 9.1 µM; in the data active means activation above about 7.8%
Cardio protect = cardioprotection against H2O2-induced cell death, primary screen, uHTS, H9c2 cells, ATPLite luminescence; H9c2 cardiomyocytes, H2O2 injury protection, 2 h; AID 588492, 2011; protection from H2O2 cell death, % at 20 µM; actives 0.63% (n = 360,000);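 active means compounds giving at least 50% protection of heart cells from peroxide-induced death in the single-dose screen, raw or plate-pattern-corrected value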
COUP-TFII inh = NR2F2 transcriptional activity inhibitors, primary screen, cell-based, luciferase reporter, HEK293T, luminescence; HEK293T NGFI-A luciferase reporter; inhibition, % at 8.6 µM; actives 0.7% (n = 370,000); AID 686940, 2013;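 active means inhibition above a per-plate cutoff, mean inhibition of test wells between control levels plus 3 SD, cut at about 38% in these data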;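 further: cells cotransfected with COUP-TFII expression vector driving the NGFI-A reporter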
Target sequence (P24468 whole entry, looked up): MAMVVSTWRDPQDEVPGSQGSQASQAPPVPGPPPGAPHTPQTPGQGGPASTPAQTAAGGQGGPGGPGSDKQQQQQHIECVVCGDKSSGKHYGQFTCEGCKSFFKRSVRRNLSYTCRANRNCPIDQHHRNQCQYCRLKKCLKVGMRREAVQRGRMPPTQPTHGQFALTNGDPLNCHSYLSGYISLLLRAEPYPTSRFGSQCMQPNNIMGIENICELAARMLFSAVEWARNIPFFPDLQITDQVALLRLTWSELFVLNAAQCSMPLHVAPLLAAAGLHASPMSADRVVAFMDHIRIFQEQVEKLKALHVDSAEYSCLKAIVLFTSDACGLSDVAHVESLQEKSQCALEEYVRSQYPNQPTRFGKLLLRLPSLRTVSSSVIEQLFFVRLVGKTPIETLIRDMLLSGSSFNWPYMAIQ
Gli-Sufu antag = Gli-Sufu pathway antagonists, primary screen, luciferase luminescence, Sufu-KO-LIGHT cells, uHTS | inhibition, % at 5 µM | actives 0.74% (n = 340,000) | Sufu-KO-LIGHT fibroblasts, Gli luciferase reporter luminescence | AID 588413, 2011;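 active means inhibition above about 55%, limit read from the data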
FXN GAA850 act = FXN promoter activators, primary screen, cell-based, luciferase luminescence, HEK293 lucGAA850; activation, % at 6 µM; AID 540364, 2011; HEK293 lucGAA850 FXN promoter luciferase reporter, 24 h; percent of 10 µM SAHA response; actives 0.56% (n = 360,000);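 active means activation above the average of all compounds screened plus 3 SD, cutoff fixed separately per campaign, cut at about 7.5% in these data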
GalR3 antagonist = GalR3 antagonists in HEK293 cells, primary screen, cell-based, fluorescence readout. HEK293 GalR3-CNG cAMP membrane potential fluorescence; galR3 body fused to GalR1 C-terminus. inhibition, % at 3 µM. actives 0.44% (n = 360,000). AID 651719, 2012;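 active means inhibition above the screen-wide average plus 3 SD, cut at about 13% in these data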;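 further: forskolin and galanin both at EC90 stimulate the cells; cAMP rise reported by CNG channel membrane potential dye signal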
Numbers stand for hits; . = inactive; / = not tested or not shown. Shown are actives, neighbours in structure and some others; about 3.4% of the full set was active somewhere.

SMILES	SMARCA2 act	Cardio protect	COUP-TFII inh	Gli-Sufu antag	FXN GAA850 act	GalR3 antagonist
COC(=O)c1ccc(CN2CCCC(C(=O)Nc3ccc(-c4ccn[nH]4)cc3)C2)cc1 (stereo not drawn)	.	.	.	.	.	.
CC(=O)N(Cc1ccc(F)cc1)C1=C(NCc2ccccc2)C(=O)c2ccccc2C1=O	/	.	/	92	.	/
N#CC1=C(N)SC(N)=C(C#N)C1c1cccc(O)c1	.	.	.	.	.	60
COc1cc(NS(C)(=O)=O)ccc1Nc1c2ccccc2nc2ccccc12	.	.	.	74	.	.
COc1ccc(NC(=O)c2cc(-c3ccc(OC)c(OC)c3)nc3ccccc23)c(OC)c1	.	66	.	.	.	.
CCN(CCC(=O)Nc1cc(OC)ccc1OC)Cc1ccccc1	.	/	.	/	/	.
Cc1[nH]n(-c2cccc3ccccc23)c(=O)c1/C=N/NC(=O)c1cccc([N+](=O)[O-])c1	.	56.5	.	.	.	.
CCN1C(=O)[C@H]2[C@@H](c3ccc(-c4ccc(C(C)=O)cc4)cc3)N[C@@](C)(C(=O)OC)[C@H]2C1=O	/	52.4	/	.	.	/
Nc1cc(N)nc(SCC(=O)c2ccc3c(c2)NC(=O)CO3)n1	.	.	.	.	.	.
COC(=O)c1cc2c(c3c4ccccc4n(S(=O)(=O)c4ccc(C)cc4)c13)C(=O)N(C)C2	7.9	/	.	/	/	.
CCOc1ccccc1NC(=O)CSc1nnc2c(CC)c(C)nc(N)n12	7.9	.	.	.	.	.
N#Cc1ccc(C23OCCN2CCn2c3c3ccccc3[n+]2[O-])cc1 (stereo not drawn)	.	.	.	.	.	.
CCCCCCCCCCOC(=O)Cn1c(COc2ccc(Cl)cc2)[n+](C)c2ccccc21	.	.	.	68	.	.
Cc1cccc(-c2cccc3c4c([nH]c23)[C@@H]2C[C@H](N(C)C(=O)NC3CCCCC3)[C@H]([C@H](C)O)C(=O)N2CC4)c1	.	/	.	/	/	/
C=CCN(CC=C)C(=O)C1CCN(S(=O)(=O)c2ccc(N3CCCC3=O)cc2)CC1	.	.	.	.	.	.
Cc1c(N=Cc2cc3c(cc2[N+](=O)[O-])OCO3)cccc1[N+](=O)[O-]	.	72	.	.	.	.
O=C(Nc1ccc(-c2nc3ccccc3o2)cc1)c1ccc2c(c1)OCO2	.	.	.	.	.	.
CC1CCC2(CC1)NC(=O)N(CC(=O)Nc1ccc3[nH]c(=O)[nH]c3c1)C2=O (stereo not drawn)	.	.	.	.	.	.
O=C1NC[C@H](c2ccccc2)OC(=O)[C@@H](Cc2ccc(F)cc2)CC/C=C/C[C@H]1CC(=O)N(CCO)Cc1ccccc1	.	86	.	.	.	.
CCc1nc2ccc(C(=O)Nc3ccc(OC)c(OC)c3)cn2c1N(CC)Cc1cccc(Br)c1	.	.	.	/	.	.
O=C1NC[C@H](c2ccccc2)OC(=O)[C@H](Cc2ccc(F)cc2)CC/C=C/C[C@H]1CC(=O)N(CCO)Cc1ccccc1	.	52	.	.	.	.
O=C(c1cccs1)N1CCCC1	.	.	.	.	.	.
O=C(Nc1nc(-c2ccc3ccccc3c2)cs1)C1CCN(S(=O)(=O)c2cccs2)CC1	.	.	.	.	.	.
O=C(Nc1nccs1)c1cn(-c2ccccc2)nc1-c1ccncc1	.	.	.	.	.	.
CC(=O)Nc1ccc(Nc2cc(C)nc3c(-c4ccc(Cl)cc4)c(C)nn23)cc1	7.9	.	.	.	.	.
SMILES	SMARCA2 act	Cardio protect	COUP-TFII inh	Gli-Sufu antag	FXN GAA850 act	GalR3 antagonist
COc1ccccc1C=NNC(=O)CSc1nc2ccccc2n1Cc1ccc(Cl)cc1	.	/	.	/	/	/
CCCCCNc1nc2sc3c(c2c(=O)n1-c1cccc(Cl)c1)CCN(C)C3	.	.	.	.	.	.
C=CCOC(=O)N1CCN(C(=O)c2ccc3nc(C)n(C4CCCC4)c3c2)CC1	.	/	.	/	/	/
CCC(CC)C(=O)Nc1cccc(/C(C)=N/NC(=O)c2ccccc2Cl)c1	.	.	.	.	.	.
CN(CC(=O)Nc1ccccc1Cl)C(=O)COC(=O)c1ccc(-c2ccc(O)cc2)cc1	.	.	.	.	.	.
O=C(CN(C1CCCCC1)S(=O)(=O)c1ccc(F)cc1)NCC1CCCO1 (stereo not drawn)	.	.	.	.	12	.
O=C(CNC(=O)c1ccccc1)N/N=C/c1cc(Br)ccc1O	.	58.6	.	.	.	.
NC(=O)c1nsc(C(=O)N(c2ccccc2)C(C(=O)NC2CCCC2)c2ccc3ncccc3c2)c1N (stereo not drawn)	.	62.1	.	.	.	.
Cc1cc(NC(=O)CSc2n[nH]c(-c3ccccc3Br)n2)no1	.	.	.	.	.	.
COc1ccc2c(c1OC)C(=O)OC2N1C(=O)CC[C@H]1C(=O)Nc1ccc2c(c1)OCO2 (stereo partly drawn)	.	.	.	.	.	.
O=C(N/N=C/c1cn(-c2ccccc2)nc1-c1cccnc1)c1ccc(F)cc1	.	70.8	.	.	.	.
Cc1ccc(S(=O)(=O)N2CCN(S(C)(=O)=O)C2c2ccccc2)cc1 (stereo not drawn)	.	.	.	.	.	.
C[C@H](O)[C@@H]1CN2CCc3c([nH]c4ccccc34)[C@@H]2C[C@@H]1N(C)C(=O)OCc1ccccc1	.	.	.	/	/	.
CC1CCN(c2oc(-c3ccc(F)cc3)nc2C#N)CC1	7.8	.	.	.	.	.
CC(C)NC(=O)c1ccc(CN2CCC(Cc3ccccc3)CC2)cc1	.	.	.	.	.	.
CC(C)(C)CC(=O)Nc1ccc(-c2nnc3n2CCCCC3)cc1	.	.	.	.	.	.
O=C(NCCc1ccc(F)cc1)C(=O)Nc1cc2c3c(c1)CC(=O)N3CCC2	.	53	.	.	.	.
COc1ccc(/C=N/NC(=O)c2cc(-c3ccc4c(c3)OCO4)n[nH]2)cc1OC	.	65.1	.	.	.	.
COc1c2c(c(OC)c3c1c(=O)c1ccccc1n3C)OCO2	7.9	.	.	.	.	.
CSc1ncccc1C(=O)N1CCCC(N2CCN(c3ccccc3F)CC2)C1 (stereo not drawn)	.	.	.	.	.	.
Cc1ccc(N2CCN(C(C(=O)Nc3c(C)cccc3C)c3cccc(F)c3)CC2)cc1 (stereo not drawn)	.	/	.	/	/	.
COc1ccc(S(=O)(=O)NCc2cccnc2)cc1	.	.	.	.	.	.
CCOC(=O)C1=c2s/c(=C\c3ccncc3)c(=O)n2C(N)=C(C(=O)OC)C1c1ccncc1 (stereo not drawn)	.	68	.	.	.	.
O=C(CNC(=O)c1ccc(F)cc1)N/N=C/c1cc(Br)ccc1OC(=O)/C=C/c1ccco1	.	80	.	.	.	.

Screening data as filed in PubChem.
